Screening results deposited in PubChem by Bradner/Qi Labs at DFCI.
The entries come from a sample that favours hits as a whole.
CBX7 inh = CBX7 inhibition, primary AlphaScreen | O95931 | AlphaScreen His6-CBX7 / biotin-H3K27me3 peptide binding; hits give low values | normalised signal (fraction of DMSO) (concentration not given with the values) | 66,000 compounds, 1.1% hits | AID 1224903; in the data active = normalised signal below about 0.5
Target sequence (O95931 whole entry, looked up): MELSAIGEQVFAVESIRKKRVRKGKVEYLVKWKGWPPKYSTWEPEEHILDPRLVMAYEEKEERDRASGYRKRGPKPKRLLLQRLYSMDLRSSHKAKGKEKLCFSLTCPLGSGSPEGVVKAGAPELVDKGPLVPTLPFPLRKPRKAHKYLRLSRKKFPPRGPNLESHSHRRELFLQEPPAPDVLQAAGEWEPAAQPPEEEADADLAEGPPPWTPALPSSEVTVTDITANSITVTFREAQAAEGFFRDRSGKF
Of the large screens only hits and unclear results are named; the others gave an inactive call.

Cc1nc2cc(NC(=O)c3ccc(S(=O)(=O)N4CCCC4)cc3)ccc2s1	none
O=C(Nc1cnn(Cc2ccc(Cl)cc2Cl)c1)c1cc(-c2ccco2)on1	none
O=C(NCc1cccnc1)c1ccc2nc(N3CCOCC3)sc2c1	none
COc1ccc(OC)c2[nH]c(=O)c(CCN3C(=O)c4ccccc4C3=O)cc12	none
Cc1ccc(C)c2[nH]c(=O)c(CCNC(=O)c3ccc(Cl)cc3Cl)cc12	none
CCc1ccc(C2=NN(CCC(=O)NCc3ccc(OC)cc3)C(=O)CC2)cc1	none
CCN(CC)c1ccc(NC2c3ccccc3C(=O)N2c2ccc(Cl)cn2)c(C)c1 (stereo unspecified)	CBX7 inh 0.065
CCOC(=O)c1cnc2c(C)cc(Cl)cc2c1Nc1cccc(C(=O)O)c1	none
Cc1nc2c(C(=O)NC3CCCc4ccccc43)cnn2c(C)c1Cc1ccc(Cl)cc1 (stereo unspecified)	none
CCOc1cccc2sc(NC(=O)c3ccc(S(=O)(=O)N4CCCc5ccccc54)cc3)nc12	none
COc1ccc(-c2nc(-c3ccccc3)c(-c3ccc(F)cc3)[nH]2)cc1	none
CCOc1ccc(NCC(O)Cn2c(C)c(C)c3ccccc32)cc1 (stereo unspecified)	CBX7 inh 0.43
CCOc1ccc(S(=O)(=O)NCCc2c(C)[nH]c3ccc(F)cc23)cc1	none
CCc1cc(-c2[nH]ncc2-c2ccc3c(c2)OCCO3)c(O)cc1O	none
CCOC(=O)c1nnn(-c2nonc2N)c1CSc1cccc2cccnc12	none
COc1ccccc1CNC(=O)c1nn(-c2ccccc2OC)c(=O)c2ccccc12	none
Cc1cccc(N2CCN(C(=O)c3cc(-c4ccncc4)nc4ccccc34)CC2C)c1 (stereo unspecified)	CBX7 inh 0.41
O=S(=O)(c1ccccc1)c1nc(-c2ccccc2F)oc1N1CCCCC1	CBX7 inh 0.49
COc1ccc(NCC(O)Cn2c(C)c(C)c3ccccc32)cc1 (stereo unspecified)	none
c1ccc(-c2nnc(-c3ccccn3)nc2-c2ccccc2)cc1	CBX7 inh 0.0503
Cc1ccnc(Nc2nc(-c3sc(N)nc3C)cs2)c1	CBX7 inh 0.4
CCN(Cc1ccccc1)S(=O)(=O)c1ccc(C(=O)Nc2nnc(-c3cccc(OC)c3)o2)cc1	none
COc1cc(OC)cc(-c2nnc(NC(=O)c3ccc(S(=O)(=O)N(C)C)cc3)o2)c1	none
COc1cccc(/C=C/c2nc3ccccc3c(=O)n2-c2ccc(F)c(Cl)c2)c1OC	none
COc1c(-c2cc(-c3ccccc3)n[nH]2)c(O)c(OC)c2occc12	none
COc1ccccc1-c1nnc(NC(=O)c2ccc(S(=O)(=O)N3CCOCC3)cc2)o1	none
N#Cc1nc(COc2ccc(Cl)cc2)oc1N1CCC(Cc2ccccc2)CC1	none
O=C1CCc2cc(S(=O)(=O)N3CCCC3C(=O)Nc3cccc(F)c3)ccc2N1 (stereo unspecified)	none
COc1ccc(Nc2cc(C(=O)NCc3ccc4c(c3)OCO4)c3ccccc3n2)c(OC)c1	none
Cc1cccn2c(Nc3ccc(C(C)C)cc3)c(-c3ccccn3)nc12	CBX7 inh 0.26
COc1cc2c(cc1OC)C1C(C(=O)Nc3ccc(Cl)cn3)c3ccccc3C(=O)N1CC2 (stereo unspecified)	none
COc1cc(S(=O)(=O)NCCc2c(C)[nH]c3ccc(C)cc23)ccc1Cl	CBX7 inh 0.429
COc1ccc(S(=O)(=O)NCCc2c(C)[nH]c3ccc(C)cc23)c2ccccc12	none
Cc1cccc(NC2c3ccccc3C(=O)N2c2ccc(Cl)cn2)c1C (stereo unspecified)	none
CCCn1cnc2cc(NCc3cccc(OC)c3)ccc21	none
CCCCn1cnc2cc(NCc3ccc(Br)cc3)ccc21	CBX7 inh 0.255
O=C(CSc1nccn1-c1ccc(Cl)cc1)Nc1cccc(F)c1	none
O=[N+]([O-])c1ccc(-c2nc(-c3ccccc3)c(-c3ccc(F)cc3)[nH]2)cc1	none
COc1ccc(OC)c(NC(=O)c2c(NCc3ccc(N(C)C)cc3)sc3c2CCCC3)c1	CBX7 inh 0.48
Brc1c(CSc2nc3ccccc3[nH]2)nc2ncccn12	none
COc1ccc(Nc2cc(C(=O)NCCCN(C)Cc3ccccc3)c3ccccc3n2)cc1OC	CBX7 inh 0.44
Cc1cccc2sc(NC(=O)C3CCCN3S(=O)(=O)c3cccc4cccnc34)nc12 (stereo unspecified)	none
COc1ccc(C)cc1S(=O)(=O)NCCc1c(C)[nH]c2ccccc12	none
Cc1ccccc1Cn1cc(S(=O)(=O)c2ccccc2)c(=O)c2cc(F)ccc21	none
COc1cc(OC)cc(-c2nnc(NC(=O)c3ccc(S(=O)(=O)N4CCCC(C)C4)cc3)o2)c1 (stereo unspecified)	none
Cc1ccc(-n2cc(-c3ccccc3)c3c(NCc4ccc(F)cc4)ncnc32)cc1	none
COc1cccc(N2CCN(C(=O)Cn3ncc4c3-c3cc(C)ccc3OC4)CC2)c1	none
COc1ccc(-c2noc(-c3ccc(Br)cc3)n2)cc1OC	none
Cc1ccc2c(c1)C(c1ccccc1)N(C(=O)c1cccc(F)c1)CC(=O)N2 (stereo unspecified)	none
COc1cc(Nc2nc(-c3ccc(-c4ccccc4)cc3)cs2)c(OC)cc1Cl	none
O=C(Nc1ccccn1)c1nc[nH]c1C(=O)O	CBX7 inh 0.296
C=CCN(CC=C)S(=O)(=O)c1ccc(C(=O)Nc2nnc(-c3ccc(Cl)s3)o2)cc1	CBX7 inh 0.37
COc1ccc(-n2cnc3cc(NC(=O)c4ccccc4)ccc32)cc1	none
CCCCNS(=O)(=O)c1ccc2nc(-c3cccs3)cc(C(=O)NCc3ccc(F)cc3)c2c1	none
Cc1ccc2cc(CCNC(=O)CCc3ccccc3)c(=O)[nH]c2c1	none
COCCN(CCOC)S(=O)(=O)c1ccc(C(=O)Nc2nnc(-c3ccc(OC)cc3)o2)cc1	none
CCCCN(C)S(=O)(=O)c1ccc(C(=O)Nc2nnc(-c3ccc(OC)cc3OC)o2)cc1	none
Cc1ccc2c(c1)C(c1ccccc1)N(C(=O)COc1ccc3ccccc3c1)CC(=O)N2 (stereo unspecified)	none
COc1ccc(-c2nc(-c3ccccc3)c(-c3cccs3)[nH]2)cc1	none
O=C(Cn1ncc2ccsc2c1=O)NCc1ccc2c(c1)OCO2	none
CS(=O)(=O)Nc1ccc(Cl)c2cccnc12	CBX7 inh 0.0026
Cc1cccc(NCC(O)Cn2c(C)c(C)c3ccccc32)c1 (stereo unspecified)	CBX7 inh 0.47
O=C(Nc1nnc(-c2cccs2)o1)c1ccc(S(=O)(=O)N2CCOCC2)cc1	none
O=C(NCc1ccc2c(c1)OCO2)c1cc(=O)[nH]c2ccc(S(=O)(=O)N3CCOCC3)cc12	none
Cc1cc(C(=O)NCCCN2CCN(c3ccccc3F)CC2)n(-c2ccccc2)n1	none
COc1ccc(-c2cc3nc(C)c(CCC(=O)NC(C)CCc4ccccc4)c(C)n3n2)c(OC)c1 (stereo unspecified)	none
COC(=O)c1c[nH]n2c(NC3CCCCCC3)c(-c3ccc(F)cc3)nc12	CBX7 inh 0.45
Nc1c2c(nc3sc4c(c13)CCCCC4)CCCCC2	none
COc1ccc2[nH]c(C)c(CCNC(=O)Cn3nc(C(F)(F)F)cc3C)c2c1	none
Cc1ccc2c(c1)N(CCC(=O)NCc1cccnc1)C(=O)CO2	none
COc1cccc(-c2nnc(NC(=O)c3ccc(S(=O)(=O)N4CCCC4)cc3)o2)c1	none
Cc1ccc2[nH]c3c(c2c1)CCCC3Nc1ccccc1 (stereo unspecified)	none
COc1cccc(C(=O)NCCc2cc3cc(C)c(C)cc3[nH]c2=O)c1OC	none
CCCCOc1ccc(C(O)(CCC)CCN2CCOCC2)cc1 (stereo unspecified)	none
O=C(CSc1nccn1-c1ccc(F)cc1)Nc1cccc(Cl)c1	none
CCOC(=O)c1cnc2c(C)cccc2c1Nc1ccc(F)cc1	none
COC(=O)Cc1nc(N(C)C2CCCCC2)c2c3c(sc2n1)CCCC3	none
Cc1nc2c(C(=O)N3CCOCC3)cnn2c(C)c1Cc1ccccc1Cl	none
COc1ccc(CNC(=O)CCc2nc3sc4c(c3c(=O)[nH]2)CCCC4)cc1	none
COc1ccc(-n2cnc3cc(Nc4nnc(C)c5ccccc45)ccc32)cc1	none
CCC(=O)N1CCc2cc(S(=O)(=O)NCCc3ccc(OC)c(OC)c3)ccc21	none
CCOC(=O)c1[nH]cnc1C(=O)Nc1ccc(Br)cc1	none
